Shn3 inh set2: reduction of Shn3 3'UTR firefly luciferase signal, primary screen, Schnurri-3 inhibitor project, cell-based, Clone20 osteoblasts, set 2; Clone20 osteoblast Shn3 3'UTR firefly luciferase, 24 h; inhibition, % at 12.5 µM; 0.52% of 360,000 active; AID 588674, 2011;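 active = mean inhibition of at least 75% with every replicate also reaching 75%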
Env fusion inh: inhibitors of HIV-1 Env-driven cell-cell fusion, primary screen, HeLa-JRFL effector, CEM21 target cells, luciferase. AID 651610, 2012. inhibition, % at 12.3 µM. 1.1% of 360,000 active;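 active = mean replicate inhibition score of at least 50 and every replicate individually at or above 50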
NSD2 inh: NSD2 histone methyltransferase inhibitors, primary screen, biochemical, AlphaScreen, single concentration, set 2; Histone-lysine N-methyltransferase NSD2 (Homo sapiens), O96028; NSD2 peptide methylation, 120 min; inhibition, % at 12.5 µM; 0.54% of 310,000 active; AID 743445, 2014; in the data active = inhibition above about 50%
LMP1 NFkB inh: EBV LMP1-driven NF-kappaB luciferase reporter inhibitors, primary screen, cell-based, luminescence, single point | LMP1-induced NF-kappaB luciferase reporter cells | inhibition, % at 12.5 µM | 0.69% of 350,000 active | AID 504558, 2011; in the data active = inhibition above about 41%
PAX8 inh HTS: inhibitors of PAX8-driven TPO luciferase reporter, primary screen, RMG-I cells, single concentration. AID 652154, 2013. SteadyGlo, 24 h. 1.2% of 360,000 active. inhibition, % at 12.6 µM;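 active = mean replicate inhibition at least 60% with every replicate also reaching 60%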;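 also: luciferase light reporting Pax8 driven TPO promoter activity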
Glyco luc inh: increase of ERlucT glycosylation luciferase signal, primary screen, N-linked glycosylation inhibitor project, D54 ERlucT cells, luminescence, set 2; 0.23% of 360,000 active; D54 ERlucT glycosylation luciferase reporter, 24 h; percent of 100 nM tunicamycin response; AID 588692, 2011; reporter increase, % at 12.5 µM;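 active = mean luciferase reporter signal, scaled so untreated is 0 and the glycosylation-blocking control 100, at or above a set limit in every replicate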;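 also: luciferase carries N-glycosylation sites so blocking glycosylation raises the light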
Hits are given with their value; ! = not confirmed by another sample. Only some compounds are listed: those with a hit (about 2.8% of all), similar ones and a draw of the others.

`COc1cc(-c2cnc3c(NC=O)cc(-c4cccc(NC(C)=O)c4)cn23)cc(OC)c1OC` gave Shn3 inh set2 inactive, Env fusion inh inactive, NSD2 inh inactive, PAX8 inh HTS 105.1 and Glyco luc inh inactive.
Screening O=c1[nH]c2ccccc2nc1-c1ccccc1 returned Shn3 inh set2 inactive, Env fusion inh inactive, LMP1 NFkB inh inactive, PAX8 inh HTS inactive and Glyco luc inh inactive.
C[C@H](CO)N1C[C@H](C)[C@@H](CN(C)Cc2ccccc2)Oc2c(NC(=O)Cc3ccccc3)cccc2C1=O was read as Shn3 inh set2 inactive, Env fusion inh inactive, LMP1 NFkB inh inactive, PAX8 inh HTS inactive and Glyco luc inh inactive.
Screening Cc1cc(O)c(C(C)C)cc1N=Nc1ccccc1C(=O)O returned Shn3 inh set2 inactive, Env fusion inh inactive, NSD2 inh inactive, LMP1 NFkB inh inactive, PAX8 inh HTS inactive and Glyco luc inh inactive.
For COc1ccccc1CCC(=O)Nc1ccc2c(c1)c(=O)n(C)n2-c1cccs1 the results were Shn3 inh set2 inactive, Env fusion inh inactive, NSD2 inh inactive, PAX8 inh HTS inactive and Glyco luc inh 34.0.
`Cc1cccc(C)c1-c1ccc(CN2C(CC(C)C)C(=O)N(Cc3cn(CC4CCCCC4)nn3)CCS2(=O)=O)cc1` (stereo not drawn) gave Shn3 inh set2 inactive, Env fusion inh inactive, LMP1 NFkB inh inactive, PAX8 inh HTS 70.5 and Glyco luc inh inactive.
COc1cc(C(=O)c2cc3c(cc2C)OCO3)cc(OC)c1OC was read as Shn3 inh set2 inactive, Env fusion inh inactive, NSD2 inh inactive, PAX8 inh HTS 83.7 and Glyco luc inh inactive.
Screening O=C(CC1SC(=Nc2ccc(OC(F)F)cc2)N(CCN2CCOCC2)C1=O)Nc1ccccc1 (stereo not drawn) returned Shn3 inh set2 inactive, Env fusion inh inactive, NSD2 inh inactive, LMP1 NFkB inh inactive, PAX8 inh HTS 64.4 and Glyco luc inh inactive.
C[C@@H]1CCCCO[C@@H](CN(C)C(=O)C2CCCCC2)[C@@H](C)CN([C@@H](C)CO)C(=O)c2cc(NC(=O)CCCN(C)C)ccc2O1 was read as Env fusion inh inactive and PAX8 inh HTS inactive.
Screening CN1[C@@H]2Cn3c(ccc(-c4ccccc4)c3=O)[C@H]1[C@@H](C(=O)NC1CCCCC1)[C@@H]2CO returned PAX8 inh HTS 89.
Screening Cc1ccccc1OCC(O)Cn1c(=N)n(Cc2ccccc2)c2ccccc21 (stereo not drawn) returned Shn3 inh set2 87, Env fusion inh inactive, LMP1 NFkB inh inactive, PAX8 inh HTS inactive and Glyco luc inh inactive.
C=CCn1c(SCc2c(C)noc2C)nc2sc(C)c(C)c2c1=O was read as Shn3 inh set2 inactive, Env fusion inh 68, NSD2 inh inactive, LMP1 NFkB inh inactive and Glyco luc inh inactive.
Screening CCOC(=O)c1c(-c2ccccc2)oc2cc(CN(C)C)c(O)c(CN(C)C)c12 returned Shn3 inh set2 94.3, NSD2 inh inactive, LMP1 NFkB inh inactive and Glyco luc inh inactive.
`COc1ccc(-c2cc(N3CCCC3)n3ncnc3n2)cc1` gave Shn3 inh set2 inactive, Env fusion inh inactive, NSD2 inh inactive, LMP1 NFkB inh inactive, PAX8 inh HTS inactive and Glyco luc inh inactive.
`O=C(c1ccccc1)c1nn(-c2ccc(Cl)cc2)c(=O)cc1C(F)(F)F` gave Shn3 inh set2 inactive, NSD2 inh inactive, LMP1 NFkB inh 64 and Glyco luc inh inactive.
Screening COc1ccc(NC(=O)Nc2ccc3c(c2)C(=O)N([C@@H](C)CO)C[C@H](C)[C@H](CN(C)CC2CCCCC2)OCCCC[C@@H](C)O3)cc1 returned Env fusion inh inactive and PAX8 inh HTS inactive.
For CC1=C(C)CC(C(=O)N2CCN(Cc3ccccc3)CC2)C(C(=O)O)C1 (stereo not drawn) the results were Shn3 inh set2 inactive, Env fusion inh inactive, NSD2 inh inactive, LMP1 NFkB inh 65, PAX8 inh HTS inactive and Glyco luc inh inactive.
O=C(Nc1ccc(Cl)c(Cl)c1)Nc1ccc(N2CCCC2)c(S(=O)(=O)Nc2ccccc2Cl)c1 was read as Shn3 inh set2 97.7, Env fusion inh 81.0, NSD2 inh inactive, LMP1 NFkB inh inactive, PAX8 inh HTS inactive and Glyco luc inh inactive.
Screening O=C(O)c1ccc2c(c1)C1C=CCC1C(c1ccncc1)N2 (stereo not drawn) returned Shn3 inh set2 inactive, Env fusion inh inactive, NSD2 inh inactive, LMP1 NFkB inh inactive, PAX8 inh HTS inactive and Glyco luc inh inactive.
O=C(CCc1nnc(-c2ccsc2)o1)NCc1ccccc1OC(F)(F)F was read as Shn3 inh set2 inactive, Env fusion inh inactive, NSD2 inh inactive, LMP1 NFkB inh inactive, PAX8 inh HTS inactive and Glyco luc inh inactive.
For C(=C\c1ccc(C2[C@@H]3CN(Cc4ccc5c(c4)OCO5)C[C@H]2N3)cc1)/c1ccccc1 (stereo partly drawn) the results were PAX8 inh HTS 81.0!.
Cc1cc(N2CCCC2)ccc1NC(=O)COc1cccc(C(F)(F)F)c1 was read as Shn3 inh set2 inactive, Env fusion inh 59, NSD2 inh inactive, LMP1 NFkB inh inactive, PAX8 inh HTS inactive and Glyco luc inh inactive.
`C[C@@H]1CCCCO[C@H](CN(C)C(=O)Nc2ccc(F)cc2)[C@H](C)CN([C@@H](C)CO)C(=O)c2cc(NS(=O)(=O)c3ccc(F)cc3)ccc2O1` gave Env fusion inh inactive and PAX8 inh HTS inactive.
Screening O=C(N/N=C/c1cccc([N+](=O)[O-])c1)c1cc(-c2ccc3c4c(cccc24)CC3)n[nH]1 returned Shn3 inh set2 inactive, Env fusion inh inactive, NSD2 inh inactive, LMP1 NFkB inh inactive, PAX8 inh HTS inactive and Glyco luc inh inactive.
Screening Cc1cc(C)cc(OCC(=O)Nc2ccc(N3CCCCC3)cc2)c1 returned Shn3 inh set2 inactive, LMP1 NFkB inh inactive, PAX8 inh HTS inactive and Glyco luc inh inactive.
For Cc1ccc(NC(=O)C2CCCC2)c(C)c1 the results were NSD2 inh inactive.
Screening CCC(=O)N(C)C[C@@H]1Oc2ncc(-c3ccccc3C)cc2C(=O)N([C@@H](C)CO)C[C@@H]1C returned Env fusion inh inactive.
For CO[C@H]1CN(C)C(=O)c2ccc(NS(=O)(=O)CC(F)(F)F)cc2OC[C@@H](C)NC[C@H]1C the results were Env fusion inh inactive and PAX8 inh HTS inactive.
`COc1ccc2nc(C)cc(Sc3nc4ccccc4s3)c2c1` gave Shn3 inh set2 inactive, Env fusion inh 58.1, LMP1 NFkB inh inactive, PAX8 inh HTS 69.0 and Glyco luc inh inactive.
